{
  "source": "PubChem BioAssay (NCATS)",
  "key": {"[1]": {"assay": "qHTS Assay for Identification of Small Molecule Agonists for Hypoxia Response Element Signaling Pathway (AID 914; active = well fitted activation curve with a large enough effect in the signal ratio, with a control signal flat, not every such curve was filed as active; the % refers to the signal ratio; also: % of control where 0% means no effect)", "details": "ME-180 HRE-bla reporter, beta-lactamase ratio, CoCl2, 17 h; activation: stronger effect = higher value", "outline": "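AC50 values come from titration-series %Activity, taken as the 460/530nm ratio of CCF4 fluorescence (excitation 405nm). CellSensor HRE-bla ME-180 cells were treated 17 hours at 37 C with compound plus an EC50 level of CoCl2.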"}, "[2]": {"assay": "Confirmation and Secondary Assay for Modulators of Hemoglobin Beta Chain Splicing at IVS2 654 locus (AID 910);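 also: HeLa cells stably carrying EGFP split by mutant beta-globin IVS2-654 intron; per-well total GFP intensity by laser scanning cytometry after 2-day treatment; % of control where 0% means no effect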", "details": "HeLa EGFP-654 splicing reporter, GFP fluorescence, 48 h; series mostly up to 46.1 µM", "outline": "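Readout: per-well total peak green fluorescence (488 nm ex, 500–520 nm em) from objects 5–250 µm, reflecting correct splicing of an EGFP-654 reporter. Compounds were applied for 2 days at 37 °C to overnight-plated HeLa EGFP-654 cells; controls were DMSO and 500 nM IVS2-654 PNA.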"}, "[3]": {"assay": "Confirmation and Secondary Assay for Modulators of Hemoglobin Beta Chain Splicing at IVS2 705 locus (AID 930);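 also: HeLa cells stably expressing the EGFP-705 splicing reporter; % of control where 0% means no effect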", "details": "HeLa EGFP-705 splicing reporter, GFP fluorescence, 48 h; series mostly up to 46.1 µM", "outline": "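Restored EGFP fluorescence after 2-day compound exposure reports splicing correction in IVS2-705 EGFP reporter HeLa cells; positive control was 500 nM splice-blocking PNA oligo. Signal measured as well total peak GFP intensity (488 nm excitation).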"}, "[4]": {"target": "DNA dC->dU-editing enzyme APOBEC-3G (Homo sapiens) (UniProt Q9HC16)", "sequence (Q9HC16 whole entry, looked up)": "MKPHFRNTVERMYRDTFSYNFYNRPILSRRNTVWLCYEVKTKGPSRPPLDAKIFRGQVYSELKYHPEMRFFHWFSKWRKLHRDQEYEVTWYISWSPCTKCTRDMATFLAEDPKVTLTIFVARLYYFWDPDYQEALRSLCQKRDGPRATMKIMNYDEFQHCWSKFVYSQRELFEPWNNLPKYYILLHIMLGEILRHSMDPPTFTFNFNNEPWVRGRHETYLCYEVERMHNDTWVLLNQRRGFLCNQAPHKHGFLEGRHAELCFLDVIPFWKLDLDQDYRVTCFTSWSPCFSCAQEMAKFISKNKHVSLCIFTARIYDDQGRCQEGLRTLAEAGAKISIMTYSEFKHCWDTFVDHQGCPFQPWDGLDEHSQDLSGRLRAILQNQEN", "assay": "qHTS for inhibitors of Vif-A3G interactions: Validation (AID 588379); also: 0% is about no effect", "details": "Vif-A3G protein interaction assay; series mostly up to 46.1 µM", "outline": "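Yellow fluorescence (Ex 488, Em 500-530) of Vif-coexpressing HeLa A3G-eYFP cells, scanned by Acumen cytometer, reports blocked A3G degradation. Cells plated at 700/well overnight at 37 deg C before compound addition, then a further overnight compound incubation at 37 deg C.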"}, "[5]": {"assay": "qHTS Assay for Identifying Gametocytocidal Compounds (AID 743244); also: potency is read from the fitted curve at half-maximal effect", "details": "P. falciparum 3D7 stage III-V gametocytes, alamarBlue, 72 h; max response: stronger effect = lower value", "outline": "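Late gametocytes (III–V), P. falciparum 3D7; 72 h drug, then 24 h alamarBlue; resazurin reduction read by fluorescence.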"}, "[6]": {"assay": "qHTS profiling for inhibitors of Plasmodium falciparum (3D7) proliferation (AID 743322);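 also: 100% = DMSO vehicle wells and 0% = 0.29 µM artemisinin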", "details": "P. falciparum 3D7 proliferation; at 9.63 µM (top of the series)", "outline": "(§1)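 Parasite DNA was quantified by SYBR Green I fluorescence (ex 485, em 535 nm) after overnight lysis in saponin/Triton buffer at room temperature. Cultures at 0.3% parasitemia and 2.5% hematocrit were first exposed to compound for 72 h at 37 C; signals were normalised to artemisinin (0.29 uM) and vehicle wells.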"}, "[7]": {"assay": "qHTS profiling for inhibitors of Plasmodium falciparum (DD2) proliferation (AID 743323; call rule not given here)", "details": "lower = more inhibition; at 9.63 µM (top of the series)", "outline": "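SYBR Green fluorescence (ex 485, em 535 nm) of lysed cultures gives parasite DNA content; wells normalized to artemisinin (0.29 uM) and DMSO controls. Infected red cells: 0.3% parasitemia, 2.5% hematocrit, 72 h, 37 C.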"}, "[8]": {"assay": "qHTS profiling for inhibitors of Plasmodium falciparum (HB3) proliferation (AID 743324)", "details": "Plasmodium falciparum HB3 blood-stage proliferation; at 9.63 µM (top of the series)", "outline": "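SYBR Green fluorescence (485 ex/535 em) of lysed cultures, incubated overnight at room temperature in the dark, quantifies parasite DNA. Infected erythrocytes at 0.3% parasitemia and 2.5% hematocrit were exposed 72 h; values normalized to DMSO and 0.29 uM artemisinin controls.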"}, "[9]": {"assay": "qHTS profiling of the MIPE4 collection as inhibitors of Plasmodium falciparum (3D7) proliferation (AID 743344; call rule not given here)", "details": "P. falciparum 3D7 in erythrocytes, SYBR Green DNA fluorescence, 72 h; at 9.64 µM (top of the series)", "outline": "as §1"}, "[10]": {"assay": "qHTS profiling of the MIPE4 collection as inhibitors of Plasmodium falciparum (DD2) proliferation (AID 743345; call rule not given here)", "details": "P. falciparum Dd2 in erythrocytes, SYBR Green DNA, 72 h; at 9.64 µM (top of the series)", "outline": "as §1"}, "[11]": {"assay": "qHTS profiling of the MIPE4 collection as inhibitors of Plasmodium falciparum (DD2) proliferation (Rep 2) (AID 743346; call rule not given here)", "details": "P. falciparum Dd2 in erythrocytes, SYBR Green DNA, 72 h; at 9.64 µM (top of the series)", "outline": "as §1"}, "[12]": {"assay": "qHTS profiling of the MIPE4 collection as inhibitors of Plasmodium falciparum (HB3) proliferation (AID 743347; call rule not given here)", "details": "P. falciparum HB3 in erythrocytes, SYBR Green DNA, 72 h; at 9.64 µM (top of the series)", "outline": "as §1"}},
  "note": "Results filed as inconclusive are left out. Active and inactive are the calls of the source. Unless noted, calls follow the shape of the dose curve; as a rule, active = well fitted curve in the direction sought with a large enough effect; inconclusive = small, poorly fitted or top-dose-only effect, or another doubt; inactive = no such curve, though single readings can be large; an effect the other way counts as inactive or inconclusive. Bridge positions count the residues as written; N and C are the ends. Square brackets hold non-standard residues; d marks the D form. Peptide text beside a SMILES is read from it. * marks the point of attachment. Ileψ(thiazoline)Cys = CC[C@H](C)[C@H](N)C1=N[C@H](C(=O)*)CS1; d(aIle) = CC[C@H](C)[C@@H](N)C(=O)O; dOrn = NCCC[C@@H](N)C(=O)O;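 as to growth, % of control: plate controls were DMSO vehicle wells for no effect and artemisinin wells for full effect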;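 as to parasite growth, % of DMSO control: scaled between DMSO vehicle wells and 0.29 µM artemisinin as full inhibition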;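 as to remaining proliferation (% of control), lower = more inhibition: 100% = DMSO vehicle wells and 0% = artemisinin-treated control wells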",
  "data": [
    {"smiles": "C[C@@H]1[C@H]2CC[C@@H]3[C@@H]4CC=C5C[C@@H](N(C)C)CC[C@]5(C)[C@@H]4CC[C@@]32CN1C", "values": [
      {"measurement": "activation", "setting": "[1]", "value": "23.8% (inactive)"}
    ]},
    {"smiles": "COc1cc2cc3c4cc(OC)c(OC)cc4cc[n+]3c(C)c2cc1OC", "values": [
      {"measurement": "Potency", "setting": "[2]", "value": "inactive"},
      {"measurement": "Potency", "setting": "[3]", "value": "inactive"}
    ]},
    {"smiles": "CS(=O)(=O)Nc1cccc(-c2nc(Nc3ccc(F)cc3)c3ccccc3n2)c1", "values": [
      {"measurement": "Potency", "setting": "[2]", "value": "inactive"},
      {"measurement": "Potency", "setting": "[3]", "value": "inactive"}
    ]},
    {"smiles": "CS(=O)(=O)Nc1cccc(-c2nc(Nc3ccccc3)c3ccccc3n2)c1", "values": [
      {"measurement": "Potency", "setting": "[2]", "value": "inactive"},
      {"measurement": "activation", "setting": "[1]", "value": "6.74% (inactive)"},
      {"measurement": "Potency", "setting": "[3]", "value": "inactive"}
    ]},
    {"smiles": "COc1ccc(CNc2ncncc2-c2ccccc2CN(C)C)c(OC)c1", "values": [
      {"measurement": "Potency", "setting": "[2]", "value": "inactive"},
      {"measurement": "Potency", "setting": "[3]", "value": "inactive"}
    ]},
    {"smiles": "CC[C@H]1NC(=O)c2cc(S(N)(=O)=O)c(Cl)cc2N1", "values": [
      {"measurement": "activation", "setting": "[1]", "value": "3.52% (inactive)"}
    ]},
    {"smiles": "CN1CCC2(CC1)CCN(C(=O)c1ccncc1)CC2", "values": [
      {"measurement": "activation", "setting": "[1]", "value": "7.12% (inactive)"}
    ]},
    {"smiles": "COc1ccc([C@@H]2CC(=O)c3c(O)cc(O)cc3O2)cc1O", "values": [
      {"measurement": "outcome", "setting": "[4]", "value": "inactive"}
    ]},
    {"smiles": "Fc1ccc(Nc2nc(-c3cccnc3)nc3ccccc23)cc1", "values": [
      {"measurement": "Potency", "setting": "[2]", "value": "inactive"},
      {"measurement": "Potency", "setting": "[3]", "value": "inactive"}
    ]},
    {"smiles": "O[C@H](c1cc(C(F)(F)F)nc2c(C(F)(F)F)cccc12)[C@H]1CCCCN1", "values": [
      {"measurement": "Potency", "setting": "[5]", "value": "89.4 nM (active)"},
      {"measurement": "remaining parasite growth % (stronger effect = lower value)", "setting": "[6]", "value": -0.0865, "unit": "%"},
      {"measurement": "activity, percent of control", "setting": "[7]", "value": 1.34, "unit": "%"},
      {"measurement": "remaining proliferation (% of control), lower = more inhibition", "setting": "[8]", "value": 0.677, "unit": "%"},
      {"measurement": "parasite growth, % of DMSO control", "setting": "[9]", "value": 8.08, "unit": "%"},
      {"measurement": "parasite growth remaining, % of DMSO control (lower = more inhibition)", "setting": "[10]", "value": 8.4, "unit": "%"},
      {"measurement": "parasite growth, % of control (lower = inhibition)", "setting": "[11]", "value": 18.7, "unit": "%"},
      {"measurement": "growth, % of control", "setting": "[12]", "value": 4.87, "unit": "%"}
    ]},
    {"smiles": "CC(=C(CCOP(=O)(O)O)SC(=O)c1ccccc1)N(C=O)Cc1cnc(C)nc1N", "values": [
      {"measurement": "Potency", "setting": "[2]", "value": "inactive"},
      {"measurement": "Potency", "setting": "[3]", "value": "inactive"}
    ]},
    {"smiles": "Cc1ccc2c(c1)c1c3n2CCN[C@H]3CCC1", "values": [
      {"measurement": "outcome", "setting": "[4]", "value": "inactive"}
    ]},
    {"smiles": "C[C@@]12C=CC(=O)C=C1CC[C@H]1[C@H]3CC[C@](O)(C(=O)CO)[C@]3(C)CC(=O)[C@@H]12", "values": [
      {"measurement": "activation", "setting": "[1]", "value": "-13.5% (inactive)"}
    ]},
    {"smiles": "COc1cc(C2Oc3cc(C4Oc5cc(O)cc(O)c5C(=O)C4O)ccc3OC2CO)ccc1O", "note": "(stereo unspecified)", "values": [
      {"measurement": "Potency", "setting": "[2]", "value": "inactive"},
      {"measurement": "Potency", "setting": "[3]", "value": "inactive"}
    ]},
    {"smiles": "CO[C@@H]1C=CO[C@]2(C)Oc3c(C)c(O)c4c(O)c(c(C=NN5CCN(C)CC5)c(O)c4c3C2=O)NC(=O)C(C)=CC=C[C@H](C)[C@H](O)[C@H](C)[C@H](O)[C@H](C)[C@H](OC(C)=O)[C@H]1C", "values": [
      {"measurement": "remaining parasite growth % (stronger effect = lower value)", "setting": "[6]", "value": 5.75, "unit": "%"},
      {"measurement": "activity, percent of control", "setting": "[7]", "value": 4.21, "unit": "%"},
      {"measurement": "parasite growth, % of DMSO control", "setting": "[9]", "value": 5.98, "unit": "%"},
      {"measurement": "parasite growth remaining, % of DMSO control (lower = more inhibition)", "setting": "[10]", "value": 11.9, "unit": "%"},
      {"measurement": "parasite growth, % of control (lower = inhibition)", "setting": "[11]", "value": 22.5, "unit": "%"},
      {"measurement": "growth, % of control", "setting": "[12]", "value": 5.71, "unit": "%"}
    ]},
    {"smiles": "CC[C@H](C)[C@H](N)C1=N[C@H](C(=O)N[C@@H](CC(C)C)C(=O)N[C@@H](CCC(=O)O)C(=O)N[C@@H](C(=O)N[C@H]2CCCCNC(=O)[C@@H](CC(N)=O)NC(=O)[C@@H](CC(=O)O)NC(=O)[C@@H](Cc3cnc[nH]3)NC(=O)[C@@H](Cc3ccccc3)NC(=O)[C@@H]([C@@H](C)CC)NC(=O)[C@@H](CCCN)NC2=O)[C@@H](C)CC)CS1", "note": "({Ileψ(thiazoline)Cys}-LE[d(aIle)]K[dOrn][d(aIle)][dF][dH][dD][dN]; lactam 4-C)", "values": [
      {"measurement": "activation", "setting": "[1]", "value": "-5.24% (inactive)"}
    ]}
  ]
}
